# SW480 rerep: A quantitative high throughput screen for small molecules that induce DNA re-replication in SW480 colon adenocarcinoma cells | SW480 DNA re-replication, Hoechst DNA content imaging, 48 h | Potency, µM (series often up to 46.1 µM), for inactives: top-dose re-replication activation, hits mostly activators | 1.8% of 340,000 active | AID 624297, 2012; note: % of control where 0% means no effect; nearly all actives have a fitted effect of over 55% in size
#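 Quantitative HTS format with DMSO vehicle controls; 48 hr drug incubation at 37 C, then 40 min Hoechst staining and scanning imager measurement at 405 nm excitation.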
# VP16 counter: VP16 counterscreen qHTS for inhibitors of ROR gamma transcriptional activity. Drosophila S2 Gal4-VP16 UAS-luciferase, luminescence, 20 h. Potency, µM (top dose mostly 53.6 µM), for the others: at the highest dose activity, negative = inhibition, most hits filed as inhibitors. 3.5% of 310,000 active;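 note: Gal4-VP16 expression switched on by copper sulfate through the metallothionein promoter; % is set by controls: 0 for no effect and ±100 for the full control effect; nearly all actives have a fitted effect of over 50% in size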
# ELG1 DNA repair: qHTS screen for small molecules that inhibit ELG1-dependent DNA repair in human embryonic kidney (HEK293T) cells expressing luciferase-tagged ELG1. HEK293T ELG1-luciferase reporter, luminescence, 16 h; DNA damage induced by 5-fluorouridine. Potency, µM (top dose mostly 46.1 µM), for the others: at the top dose activity change, negative = inhibition, actives largely listed as inhibitors. 2.3% of 330,000 active. AID 504467, 2011; note: % is set by controls: 0 for no effect and ±100 for the full control effect; nearly all actives have a fitted effect of over 55% in size
#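 HEK293T cells expressing luciferase-tagged ELG1 (2,000/well) received 5-Fluorouridine plus compound or DMSO for 16 hr at 37 °C. Luciferase was read by ONE-Glo luminescence after 30 min at room temperature.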
# MCF10A rereplic: A quantitative high throughput screen for small molecules that induce DNA re-replication in MCF 10a normal breast cells. MCF 10A DNA re-replication, Hoechst nuclear intensity, 48 h. Potency, µM (highest dose often 46.1 µM), inactives show top-dose activity, positive = re-replication, most hits filed as activators. 2.9% of 350,000 active. AID 624296, 2012; note: % of control where 0% means no effect; nearly all actives have a fitted effect of over 50% in size
# RORg inh: qHTS for inhibitors of ROR gamma transcriptional activity; Potency, µM (doses to about 53.6 µM), inactives show top-dose activity change, negative = inhibition, usual class: inhibitors; Drosophila S2 Gal4-RORgamma UAS-luciferase reporter, 20 h; AID 2551, 2010; 5.4% of 310,000 active; note: % is set by controls: 0 for no effect and ±100 for the full control effect; nearly all actives have a fitted effect of over 60% in size
# Target sequence (P51450 whole entry, looked up, the tested form may be a part): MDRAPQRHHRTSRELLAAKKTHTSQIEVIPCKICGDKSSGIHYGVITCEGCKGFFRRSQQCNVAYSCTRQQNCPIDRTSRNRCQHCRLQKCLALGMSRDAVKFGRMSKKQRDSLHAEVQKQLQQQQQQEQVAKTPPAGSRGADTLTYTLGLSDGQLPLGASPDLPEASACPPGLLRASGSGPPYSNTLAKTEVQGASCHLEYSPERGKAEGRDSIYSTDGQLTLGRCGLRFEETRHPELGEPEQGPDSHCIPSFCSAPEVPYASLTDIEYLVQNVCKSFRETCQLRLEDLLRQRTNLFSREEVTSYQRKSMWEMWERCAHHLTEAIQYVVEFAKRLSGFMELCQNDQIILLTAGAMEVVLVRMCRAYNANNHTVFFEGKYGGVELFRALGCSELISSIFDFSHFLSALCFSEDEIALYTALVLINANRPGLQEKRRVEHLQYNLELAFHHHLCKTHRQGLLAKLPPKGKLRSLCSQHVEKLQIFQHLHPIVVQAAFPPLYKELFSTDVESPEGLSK
#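 Compounds are pin-transferred onto Drosophila Schneider cells expressing a copper-inducible Gal4–ROR gamma transactivation domain fusion. After 1 hr, copper sulfate is added to 700 uM final; luciferase is read 20 hr later.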
# Starred values were filed as active, the others as inactive; ? = inconclusive; . = no result shown; [ ] = remark or other dose. The list is not random: actives were taken first. Their share in the collection is about 10%. Calls come from the whole dose curve; as a rule, active = well fitted curve in the direction sought with a large enough effect; inconclusive = small, poorly fitted or top-dose-only effect, or another doubt; inactive = no such curve, though single readings can be large; an effect the other way counts as inactive or inconclusive. Potency is the fitted concentration of half-maximal effect.
SMILES,SW480 rerep,VP16 counter,ELG1 DNA repair,MCF10A rereplic,RORg inh
Cc1cc(C(=O)C(C)OC(=O)c2ccc(NC(=O)CC#N)cc2)c(C)n1-c1ccccc1 (centres undefined),3.26µM*,.,?,?,.
CCCCN(CCCC)S(=O)(=O)c1ccc(OC)c2ncccc12,?,-1.6%,-11.1%,?,-41.8%
N#Cc1cccc(-c2nc(N3CCNCC3)c3ccccc3n2)c1,.,-26.3%,.,.,-27.9%
CN(C)CCCNCC(=O)NN(c1ccccc1)c1ccccc1,-9.2%,2.3%,6.3%,?,-1.8%
Cc1[nH]n(-c2ccccc2)c(=O)c1Sc1ccc(Cl)cc1,-6.7%,-11.1%,-21.9%,5.2%,31.2%
CCCNC(=S)NC1CCCC1,-9.3%,?,2.0%,5.3%,11.2µM*
Cc1ccc(-c2nsc3c(N4CCC(C(N)=O)CC4)ncnc23)cc1,3.5%,0.631µM*,?,15.5%,?
COc1cccc(CNCC(=O)NC(=O)NC2CCCC2)c1,-3.0%,.,3.2%,-11.5%,.
O=C(Nc1ccccc1)c1nc[nH]c1C(=O)NCCCCNC(=O)c1[nH]cnc1C(=O)Nc1ccccc1,6.0%,.,?,-3.1%,.
COc1cc(CNCc2ccccn2)ccc1OCc1ccc(Cl)cc1,3.8%,-19.4%,7.8%,?,-17.1%
CCCCNC(=O)c1ccc(CNc2c(N3CCC(C(=O)OCC)CC3)c(=O)c2=O)cc1,-0.3%,-11.4%,-0.5%,3.1%,30.5%
Nc1nc(Nc2ccccc2)nc(NC2CCCCC2)c1[N+](=O)[O-],9.2µM*,-17.2%,?,?,14.3%
COc1ccc(CCN(Cc2ccccn2)C(=S)Nc2ccc(C)cc2)cc1OC,-1.1%,-4.3%,-18.1%,10.0%,?
CCOc1ccc(NS(=O)(=O)c2ccc(C(=O)N3CCN(C(C)=O)CC3)cc2)cc1,0.7%,20µM*,-13.9%,10.1%,?
COc1ccc(C2C(C#N)=C(N)Oc3c2sc2nc(C)cc(C)c32)cc1 (centres undefined),?,6.9%,7.9%,16.4µM*,-22.0%
CNC(=O)c1cc2cccc(OC)c2oc1=O,2.1%,9.7%,5.1%,36.5%,-7.1%
CCCn1c(N)c(C(=O)CN(C)CC(=O)Nc2ccccc2C(F)(F)F)c(=O)[nH]c1=O,-3.3%,.,9.2µM*,9.6%,.
O=C(c1cnn2c(C(F)(F)F)cc(-c3ccc(Br)cc3)nc12)N1CCOCC1,1.5%,-21.9%,?,-6.5%,2.5%
C=CCn1c(SCC(C)=O)nnc1-c1cc(-c2ccccc2)sc1N,-15.2%,?,25.9µM*,-1.9%,?
O=C(COc1ccc([N+](=O)[O-])cc1)Nc1ccc2[nH]c(=O)[nH]c2c1,-8.6%,.,16.3%,0.9%,.
COc1ccc(S(=O)(=O)N2CCOCC2)cc1C(=O)NCc1c(C)nn(Cc2ccccc2)c1C,-1.1%,.,.,-4.1%,.
CC(=O)c1sc(NC(=O)c2ccccc2)nc1-c1ccccc1,-56.4%,-6.6%,?,0.651µM*,0.2%
Oc1ccc(Br)cc1/C=N/NC(=S)NCCc1ccccc1,?,15.8µM*,?,?,15.8µM*
CC(=O)N1c2ccc(S(=O)(=O)N3CCC(C(=O)N4CCN(c5ccccc5F)CC4)CC3)cc2CC1C (centres undefined),2.9%,4.3%,20.6µM*,17.0%,?
CC(=O)CSc1nnc(-c2ccc3c(c2)OCO3)o1,-9.4%,15.8µM*,?,-1.1%,12.6µM*
SMILES,SW480 rerep,VP16 counter,ELG1 DNA repair,MCF10A rereplic,RORg inh
COCc1cc(C)nc2sc(C(=O)Nc3ccc(C(=O)OC)cc3)c(N)c12,-2.4%,-16.8%,-20.6%,?,?
O=c1oc2ccccc2cc1-c1cn2ccccc2n1,?,2.24µM*,?,?,1µM*
COc1ccc(C(=O)Cn2c(C(C)=O)nc3ccccc32)cc1,3.4%,.,.,13.3%,.
COc1cccc(OC)c1C(=O)Nc1cc(C)nn1-c1nc2ccccc2[nH]1,?,?,?,?,3.55µM*
O=C(Nc1ccccc1)OCCOc1ccc(Cl)cc1Cl,?,.,.,11.1%,.
CC(C)Cn1cnc2c(SCc3ccccc3F)nc(N)nc21,-14.0%,.,.,?,.
CC(C)CN(C(=O)c1cccc(Cl)c1)c1c(N)n(CC(C)C)c(=O)[nH]c1=O,7.1%,13.7%,-2.7%,15.1%,8.5%
O=C(COC(=O)Cc1ccccc1[N+](=O)[O-])NC1CCCC1,2.1%,-0.9%,9.7%,-5.9%,19.6%
Cc1ccc(Sc2ccc(CN3CCCCC3)cc2[N+](=O)[O-])cc1,9.2%,4.4%,-4.8%,29.2%,-1.8%
CC(/C=C1\SC(=S)N(CCCC(=O)Nc2ccc(C(=O)O)c(O)c2)C1=O)=C\c1ccccc1,?,-25.2%,?,?,-27.2%
COc1cc(-c2noc(C)c2/C=C/c2ccc(N)cc2)cc(OC)c1OC,?,-1.8%,2.5%,?,?
O=C(NCc1ccco1)c1cccn2c(=O)c3cc4ccccc4cc3nc12,.,11.2µM*,-8.0%,.,?
COc1cc2c(cc1OC)C(C)N(C(=O)c1cc3c(C)cc(C)cc3[nH]1)CC2 (centres undefined),?,-28.9%,16.4µM*,?,-7.4%
COC(=O)C1=C(C(=O)OC)SC2(S1)C(C(=O)OC)=C(C(=O)OC)SC1=C2c2cc(C)cc(C)c2NC1(C)C,18.7%,-17.1%,.,3.2%,12.6µM*
CCOCCCNC(=O)c1ccc2c(c1)ncn2-c1cccc(C)c1,?,-0.7%,-9.2%,?,-21.6%
Cc1nn2c(NCc3ccccn3)cc(C(C)(C)C)nc2c1-c1ccccc1,2.91µM*,2.24µM*,?,2.59µM*,0.251µM*
Oc1ccc(N=Nc2ccc3c(c2)OCO3)c2ccccc12,.,0.631µM*,?,.,0.126µM*
COCCOC(=O)/C(=C\c1cc(C(C)(C)C)c(O)c(C(C)(C)C)c1)C(C)=O,?,1.1%,?,3.26µM*,?
O=C(c1cn(-c2ccccc2)nc1-c1cccs1)N1CCOCC1,-1.5%,4.4%,1.2%,1.5%,10.0%
COc1ccccc1Nc1nc(-c2sc(NC(=O)c3cccc(Cl)c3)nc2C)cs1,.,-14.3%,-7.3%,.,?
